Experimental data reported in the supplement of paper PMC11417369.
± gives the standard deviation of the averaged measurements. The full ranking holds about 25,000 sequences; the median of “ln(normalized median fluorescence intensity)” is about 10, and the highest 2% start at about 12. Shown is part of a subset that was picked to be rich in the highest values.

What follows are sequences tested on PfAP2-G AP2 domain (GST-tagged) (assay: gcPBM binding intensity (ln(normalized median fluorescence intensity)); higher = stronger DNA binding).
Procedure, shortened: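 GST-fused DNA-binding domains of P. falciparum, expressed in E. coli, were applied at about 25 μg on average for 1 h to an Agilent 4 × 180k array of primer-extended double-stranded 36-bp intergenic genomic probes and negative controls. Binding intensity is the highest Masliner-normalised natural-log median intensity across replicate spots of either probe orientation, measured with Alexa488 anti-GST antibody and a 488 nm scan.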

Sequence	gcPBM binding intensity (ln)
AACGATATCTGTACTACACACATTATGTCATCCTAT [CACACA_site5374]	11.8 ± 1.1
AAGAAAATTAAATTAACACACATAAATATATATATA [CACACA_site1664]	9.85 ± 0.28
TTTGCCCAAAAAGGTACACACCACAATGTACATAAA [CACACA_site4599]	11.9 ± 1.1
TAATACATACACACATGTACATACAGAAATAAATAA [XGTACX_site3245]	11.2 ± 0.81
ACAAGTTAAAATATTACACACATATAAATATATATA [CACACA_site3132]	9.84 ± 0.099
TTACATGTAAAAGGTACACACATTAGATATACAAAT [CACACA_site6651]	11.3 ± 0.84
ATATATTTAATTTATGGTACACATAATTTTTTTAGA [XGTACX_site848]	11.2 ± 0.79
TTTTGTTTTGTTTTGTTTTGTTTTGTTTTATTTTAT [GTGCAC_negctrl_site383]	9.86 ± 0.27
TTTCTTGGGAGACATGCATGTACCAGAACAAAATAA [TGCATGCA_site272]	10.9 ± 0.64
ATGGACTTTTATAGTTGTACATACTATGAGAACTTT [XGTACX_site2800]	11.7 ± 0.85
AAGATAAAATGATGCACACAAAAGGGTGTAATATAT [CACACA_site1706]	10.13 ± 0.049
AAGAAATAAAAAGAATGTACACAATATGTATTATAA [XGTACX_site4733]	11.5 ± 0.69
TATATTTTATAAAAAAGTACACATGAAAATGTATTT [XGTACX_site5889]	11.5 ± 1.1
CTTATACATAAATTTTGTACACACAAAAAAAAAAAA [XGTACX_site2665]	11.2 ± 1.1
TCAAATGTGTAATCTTGTACACATTAAAAGAAAAAA [XGTACX_site8822]	11.2 ± 0.83
ATAGAATACATATATGAACACACAGAGTTTTAAAAA [CACACA_site8879]	10.15 ± 0.042
AGTATAAAATAAATGTGTACACAAGAAAATATGTTA [XGTACX_site8381]	11.8 ± 0.93
CATTAATATATATATACATGCACGTTTTAAAAAAAA [TGCATGCA_site875]	10.1 ± 0.23
AAGATACACTTAATCGCACACGAAATTATATATTTA [CACACA_site3063]	10.1 ± 0.24
AAAAATGTATGTATGGTGCAGTATTCATATCATTTT [GTGCAC_site9458]	10.03 ± 0.021
CATAAAAATGGATACACACACATAATATATATATAT [CACACA_site3619]	10.2 ± 0.3
TATTTATACTAATATGCATGTAATCGAAATACAGCT [TGCATGCA_site457]	9.685 ± 0.078
TTATAAATAAAAAATACACACATATATTTATTTATA [CACACA_site6242]	9.77 ± 0.028

Sequence	gcPBM binding intensity (ln)
ATAACACAAAAAGGGGGTACAATAAAAAAAAAAAAA [XGTACX_site1652]	11.5 ± 0.98
GTACAGATGTAGTATGCATGTAATTATATATAAATT [TGCATGCA_site292]	11.1 ± 0.47
ATATATACATATATATGTACGTATATTTTTATTTCT [XGTACX_site6198]	11.6 ± 1.1
TTTGACAAATTATTGTGTACACAATATTATTATATA [XGTACX_site8320]	11.7 ± 1
CGCATGTATTTTGTGTGTACTAATTATAATCAACTT [XGTACX_site4709]	11.4 ± 0.83
AAATTTAAATAATGTGCGCATCTTAATATATATAAG [GTGCAC_site9890]	10.2 ± 0.13
AAAAATAAATATATATGTACACATATGTATACAATA [XGTACX_site4692]	11.6 ± 0.97
ATTAGAGAATCGTAACCCAAATGAACATACTTAAAT [GTGCAC_negctrl_site363]	10.04 ± 0.035
TATTTTGTTTTAAAAGTACACACTTTTAATTAGATT [CACACA_site1180]	11.5 ± 1
ATTTATATATATGTATGTACGTATGTGTGTATATGT [XGTACX_site7587]	11.4 ± 0.88
ATATATATATATATATGTACTCATATTTTATTATTT [XGTACX_site898]	11.4 ± 0.94
AAAAATAAAATAAAATAAAATAAAAATAAAGAAAAA [CACACA_negctrl_site808]	9.39 ± 0.16
GGTATATAAAAATATTGTACTTAAAAAAATATGTAT [XGTACX_site6253]	11.4 ± 0.99
AAAAAAAAAAAAAAAAGTACATATATATATATAATT [XGTACX_site4437]	11.5 ± 0.86
TTTAAAAATTAATTCTGTACACATTTTTATTATATT [XGTACX_site4212]	11.5 ± 0.81
AAAAAAGGTAAAAAAAGTACAAAAAAAAAATTAAAA [XGTACX_site6993]	11.3 ± 0.88
AATATAGATATAAAAAGTACATTATATATATATATA [XGTACX_site6899]	11.3 ± 0.78
TAAAATTTGTACATAGTGCAATTTTTTTTTTTTTTT	10.7 ± 0.52
ACATATGACTATAATACACACTTGTATTATTAATAT [CACACA_site6951]	9.98 ± 0.13
AAAAAAAAAAAAAAAAGTACACATCATTTTATGAAA [XGTACX_site1402]	11.7 ± 0.76
TTTTATTATTAAACATGTACCCATATTATTGTTATG [XGTACX_site5563]	11.2 ± 0.56
TCATTTCACAGACACACACACACAAGATATTTCCTT [CACACA_site7774]	10.1 ± 0.11
TATACAAAATAACTAGCACACATATGTATAAACATA [CACACA_site9236]	10.2
